PubChem BioAssay AID1159580 (chemical genetic matrix, 2015)
Among all 5,500 compounds or so, about 2,000 (36%) were called active. Inconclusive results (about 18%) are left out. No stated cut-off is given here; in the data, active means normalized growth mostly below about 0.91 (no sharp cut-off); inconclusive means no clear call, values can overlap the other calls; inactive means mostly above about 0.92. This is one part of the list.

Experiment: chemical genetic growth profiling, strain panel (AID 1159580);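 further: tested at 20 µM; growth read once vehicle control cultures reached saturation at 30 °C; 1 = growth at the plate median or of vehicle wells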
Conditions: growth OD

Measured: normalized growth

O=[N+]([O-])O[C@H]1CO[C@H]2[C@@H]1OC[C@H]2O[N+](=O)[O-]
active: S. cerevisiae deletion strains, locus YOR231W, strain MKK1, stronger effect = lower value 0.837
inactive: S. cerevisiae deletion strains, locus YJR043C, strain POL32, stronger effect = lower value 1.02 | S. cerevisiae deletion strains, locus YJR066W, strain TOR1, stronger effect = lower value 0.946 | S. cerevisiae deletion strains, locus YKL009W, strain mrt4, stronger effect = lower value 1.03 | S. cerevisiae deletion strains, locus YKL068W, stronger effect = lower value 1.01 | S. cerevisiae deletion strains, locus YKL085W, strain MDH1 (second series), stronger effect = lower value 1.01 | S. cerevisiae deletion strains, locus YKL085W, strain MDH1, stronger effect = lower value 1.01 | S. cerevisiae deletion strains, locus YKL160W, strain elf1, stronger effect = lower value 0.98 | S. cerevisiae deletion strains, locus YKL190W, strain CNB1, stronger effect = lower value 1.02 | S. cerevisiae deletion strains, locus YKR001C, strain vps1, stronger effect = lower value 1.02 | S. cerevisiae deletion strains, locus YKR026C, strain gcn3, stronger effect = lower value 0.993 | S. cerevisiae deletion strains, locus YKR091W, strain srl3, stronger effect = lower value 0.993 | S. cerevisiae deletion strains, locus YLL001W, strain dnm1, stronger effect = lower value 0.971 | S. cerevisiae deletion strains, locus YLL026W, stronger effect = lower value 1 | S. cerevisiae deletion strains, locus YLL041C, strain sdh2, stronger effect = lower value 0.998 | S. cerevisiae deletion strains, locus YLR027C, strain aat2, stronger effect = lower value 1.01 | S. cerevisiae deletion strains, locus YLR039C, strain RIC1, stronger effect = lower value 1.05 | S. cerevisiae deletion strains, locus YLR058C, strain SHM2, stronger effect = lower value 1.01 | S. cerevisiae deletion strains, locus YLR102C, strain apc9, stronger effect = lower value 1.01 | S. cerevisiae deletion strains, locus YLR113W, strain HOG1, stronger effect = lower value 0.926 | S. cerevisiae deletion strains, locus YLR221C, strain rsa3, stronger effect = lower value 0.995 | S. cerevisiae deletion strains, locus YLR258W, strain gsy2, stronger effect = lower value 0.995 | S. cerevisiae deletion strains, locus YLR262C, strain YPT6 (second series), stronger effect = lower value 1 | S. cerevisiae deletion strains, locus YLR262C, strain YPT6, stronger effect = lower value 1.02 | S. cerevisiae deletion strains, locus YLR268W, strain sec22, stronger effect = lower value 1.04 | S. cerevisiae deletion strains, locus YLR320W, strain mms22, stronger effect = lower value 0.979 | S. cerevisiae deletion strains, locus YLR330W, strain CHS5, stronger effect = lower value 1.01 | S. cerevisiae deletion strains, locus YLR342W, strain FKS1 (second series), stronger effect = lower value 1.04 | S. cerevisiae deletion strains, locus YLR342W, strain FKS1, stronger effect = lower value 0.995 | S. cerevisiae deletion strains, locus YLR357W, strain rsc2, stronger effect = lower value 0.983 | S. cerevisiae deletion strains, locus YLR370C, strain arc18, stronger effect = lower value 0.992 | S. cerevisiae deletion strains, locus YLR371W, strain rom2, stronger effect = lower value 1 | S. cerevisiae deletion strains, locus YLR384C, strain iki3, stronger effect = lower value 0.981 | S. cerevisiae deletion strains, locus YLR418C, strain cdc73, stronger effect = lower value 1.09 | S. cerevisiae deletion strains, locus YML016C, strain PPZ1, stronger effect = lower value 1.01 | S. cerevisiae deletion strains, locus YML032C, strain rad52, stronger effect = lower value 1.03 | S. cerevisiae deletion strains, locus YML120C, strain ndi1, stronger effect = lower value 0.966 | S. cerevisiae deletion strains, locus YML124C, strain tub3, stronger effect = lower value 1.02 | S. cerevisiae deletion strains, locus YMR058W, strain fet3, stronger effect = lower value 1 | S. cerevisiae deletion strains, locus YMR078C, strain ctf18, stronger effect = lower value 1.02 | S. cerevisiae deletion strains, locus YMR125W, strain sto1, stronger effect = lower value 0.996 | S. cerevisiae deletion strains, locus YMR129W, stronger effect = lower value 0.988 | S. cerevisiae deletion strains, locus YMR205C, strain PFK2, stronger effect = lower value 0.963 | S. cerevisiae deletion strains, locus YMR223W, strain ubp8, stronger effect = lower value 1.05 | S. cerevisiae deletion strains, locus YMR231W, strain pep5, stronger effect = lower value 1 | S. cerevisiae deletion strains, locus YMR307W, strain GAS1, stronger effect = lower value 1.05 | S. cerevisiae deletion strains, locus YNL067W, strain RPL9B, stronger effect = lower value 1.01 | S. cerevisiae deletion strains, locus YNL071W, strain lat1, stronger effect = lower value 0.996 | S. cerevisiae deletion strains, locus YNL128W, strain TEP1, stronger effect = lower value 1.03 | S. cerevisiae deletion strains, locus YNL183C, strain NPR1, stronger effect = lower value 0.955 | S. cerevisiae deletion strains, locus YNL209W, strain ssb2, stronger effect = lower value 0.994 | S. cerevisiae deletion strains, locus YNL233W, strain BNI4, stronger effect = lower value 1.01 | S. cerevisiae deletion strains, locus YNL248C, strain rpa49, stronger effect = lower value 1.01 | S. cerevisiae deletion strains, locus YNL250W, strain rad50, stronger effect = lower value 1.05 | S. cerevisiae deletion strains, locus YNL271C, strain bni1, stronger effect = lower value 1.01 | S. cerevisiae deletion strains, locus YNL298W, strain CLA4, stronger effect = lower value 1.03 | S. cerevisiae deletion strains, locus YNL307C, strain MCK1, stronger effect = lower value 1.02 | S. cerevisiae deletion strains, locus YNL322C, strain KRE1 (second series), stronger effect = lower value 0.979 | S. cerevisiae deletion strains, locus YNR049C, strain mso1, stronger effect = lower value 0.981 | S. cerevisiae deletion strains, locus YNR052C, strain pop2, stronger effect = lower value 1.02 | S. cerevisiae deletion strains, locus YOL006C, strain TOP1, stronger effect = lower value 1.01 | S. cerevisiae deletion strains, locus YOL012C, strain htz1 1.04 | S. cerevisiae deletion strains, locus YOL147C, strain pex11, stronger effect = lower value 1.02 | S. cerevisiae deletion strains, locus YOR001W, strain rrp6, stronger effect = lower value 1.01 | S. cerevisiae deletion strains, locus YOR061W, strain CKA2, stronger effect = lower value 1.01 | S. cerevisiae deletion strains, locus YOR069W, strain VPS5, stronger effect = lower value 1.01 | S. cerevisiae deletion strains, locus YOR070C, strain gyp1, stronger effect = lower value 1 | S. cerevisiae deletion strains, locus YOR080W, strain dia2, stronger effect = lower value 0.994 | S. cerevisiae deletion strains, locus YOR083W, strain WHI5, stronger effect = lower value 0.977 | S. cerevisiae deletion strains, locus YOR106W, strain vam3, stronger effect = lower value 1 | S. cerevisiae deletion strains, locus YOR136W, strain idh2, stronger effect = lower value 1.02 | S. cerevisiae deletion strains, locus YOR144C, strain elg1, stronger effect = lower value 1.02 | S. cerevisiae deletion strains, locus YOR184W, strain ser1, stronger effect = lower value 1.03 | S. cerevisiae deletion strains, locus YOR265W, strain rbl2, stronger effect = lower value 0.994 | S. cerevisiae deletion strains, locus YOR270C, strain vph1, stronger effect = lower value 1.02 | S. cerevisiae deletion strains, locus YOR290C, strain snf2, stronger effect = lower value 0.939 | S. cerevisiae deletion strains, locus YOR316C, strain cot1, stronger effect = lower value 1.01 | S. cerevisiae deletion strains, locus YPL051W, strain arl3, stronger effect = lower value 0.985 | S. cerevisiae deletion strains, locus YPL078C, strain atp4, stronger effect = lower value 0.979 | S. cerevisiae deletion strains, locus YPL106C, strain sse1, stronger effect = lower value 0.949 | S. cerevisiae deletion strains, locus YPL240C, strain hsp82, stronger effect = lower value 1 | S. cerevisiae deletion strains, locus YPL256C, strain CLN2, stronger effect = lower value 0.938 | S. cerevisiae deletion strains, locus YPR119W, strain clb2, stronger effect = lower value 1.02 | S. cerevisiae deletion strains, locus YPR141C, strain kar3, stronger effect = lower value 1.02 | S. cerevisiae deletion strains, locus YPR163C, strain tif3, stronger effect = lower value 1.01 | S. cerevisiae deletion strains, locus YPR167C, strain met16, stronger effect = lower value 1.02 | S. cerevisiae deletion strains, strain wtn01, stronger effect = lower value 1.05 | S. cerevisiae strains, strain wild type, stronger effect = lower value 1.02
